# Test results published in PubChem BioAssay (Tox21).
# “And” between values parts separate entries of the source, which are not always exact repeats. Equal entries are not always repeated. Records with an inconclusive call do not appear. Where a call stands in place of a potency, no number is given. Where a structure was tested more than once in an assay, its records may differ in their call. The source made the active and inactive calls. Calls follow the shape of the dose curve; as a rule, active = well fitted cell-killing curve with a large enough effect in the repeat runs; inconclusive = weak or mixed curves; inactive = no such curve, though single readings can be large or run the other way.
# Assay: qHTS assay to identify small molecule agonists of the peroxisome proliferator-activated receptor delta (PPARd) signaling pathway - cell viability counter screen (AID 743211); also: nearly all actives have a fitted effect of over 55% in size
# Settings: PPARd-bla HEK293H viability, CellTiter-Glo luminescence, 17 h; series mostly up to 62.6 µM
# From the text: U.S. Tox21 Program National Center for Advancing Translational Sciences [NCATS] NIH Chemical Genomics Center [NCGC] U.S. Environmental Protection Agency [EPA] National Institutes of Environmental Health Sciences [NIEHS] National Toxicology Program [NTP] U.S. Food and Drug Administration [FDA] Tox21 Assay Overview: The peroxisome proliferator-activated receptors (PPARs) are lipid-activated transcription factors of the nuclear receptor superfamily with three distinct subtypes namely PPAR alpha, PPAR delta (PPARd) and PPAR gamma. All these subtypes heterodimerizes with Retinoid X receptor (RXR) and have different physiological functions. […] To identify the compounds that activate PPAR-delta signaling, GeneBLAzer PPAR delta UAS-bla HEK293H cell line (Invitrogen, Carlsbad, CA, USA) containing a beta-lactamase reporter gene under the control of an Upstream Activator Sequence (UAS) was used to screen the Tox21 compound library. The cytotoxicity of the Tox21 compound library against the PPARd-bla cell line was tested in parallel by measuring the cell viability using CellTiter-Glo assay (Promega, Madison, WI) in the same wells.
# Tox21 Assay Protocol Summary: PPARd-bla cells were dispensed at 3000 cells/6uL/well in 1536-well black wall/clear bottom plates using a Multidrop Combi (Thermo Fisher Scientific, Waltham, MA) dispenser. After the assay plates were incubated at 37 C and 5% CO2 for 5 h, 23 nL of compounds dissolved in DMSO, positive controls or DMSO only was transferred to the assay plate by a Pintool station (Kalypsys, San Diego, CA). The assay plates were incubated at 37C for 17 h. After 1 uL of LiveBLAzerTM B/G FRET substrate was added using a Bioraptr Flying Reagent Dispenser (FRD) workstation (Beckman Coulter, Indianapolis, IN, USA), the plates were incubated at room temperature for 2 h, and fluorescence intensity was measured by an Envision plate reader (PerkinElmer, Shelton, CT). For cell viability readout that measures cytotoxicity, 3 ul/well of CellTiter-Glo reagent was added into the assay plates using a Bioraptr FRD. After 30 min incubation at room temperature, the luminescence intensity in the plates was measured using a ViewLux plate reader (PerkinElmer).
# Potency is read from the fitted curve at half-maximal effect.
row,Compound,Potency
1,C=C(C)C(=O)OCCCCCCCCCCCC,inactive
2,COC(=O)c1ccc(C(=O)OC)cc1,inactive
3,CC(C)(CO)COC(=O)C(C)(C)CO,inactive
4,c1ccc2[nH]cnc2c1,inactive
5,CNC[C@H](O)[C@@H](O)[C@H](O)[C@H](O)CO,inactive
6,CCCCCCCCCCCCN,inactive and 19.5 µM (active)
7,CC1COc2ccccc2N1C(=O)C(Cl)Cl (stereo not given),inactive
8,C[C@@H]1O[C@@H](OC[C@H]2O[C@@H](Oc3c(-c4ccc(O)c(O)c4)oc4cc(O)cc(O)c4c3=O)[C@H](O)[C@@H](O)[C@@H]2O)[C@H](O)[C@H](O)[C@H]1O,inactive
9,CS(=O)(=O)c1ccc([C@@H](O)[C@@H](CO)NC(=O)C(Cl)Cl)cc1,inactive
10,c1ccc2ccccc2c1,inactive
11,O=C(Oc1ccccc1)c1ccc(O)cc1,inactive
12,CCCCC(CC)COC(=O)/C=C\C(=O)OCC(CC)CCCC (stereo not given),inactive
13,CCCCOCCOCCOC(=O)CCCCC(=O)OCCOCCOCCCC,inactive
14,CCCCCCC(C)(C)S,inactive
15,CC(=O)[C@@]1(O)CC[C@H]2[C@@H]3CCC4=CC(=O)CC[C@]4(C)[C@H]3CC[C@@]21C,inactive
16,CCOC(=O)[C@H](CCc1ccccc1)N[C@@H](C)C(=O)N1Cc2ccccc2C[C@H]1C(=O)O,inactive
17,CC(=O)CCc1ccccc1,inactive
18,CCCCCCCCCC(=O)O,inactive
19,O=[N+]([O-])c1cc(N(CCO)CCO)ccc1NCCO,inactive
20,Oc1c(Cl)cc(Cl)c(Cl)c1Cl,inactive

row,Compound,Potency
1,COCC(=O)O,inactive
2,CN(C)c1cccc(O)c1,inactive
3,CC(C)Cc1ccccc1,inactive
4,CCCCNC(N)=O,inactive
5,CCOC(=O)C1OC1c1ccccc1 (stereo not given),inactive
6,Cc1ccc(N)c(S(=O)(=O)O)c1,inactive
7,CC(C)(C)C1CCC(O)CC1 (stereo not given),inactive
8,O=S(=O)(O)c1cc(S(=O)(=O)O)c2c(N=Nc3ccccc3)c(O)ccc2c1,inactive
9,CCc1ccccc1O,inactive
10,Cc1cc(=O)[nH]c(C(C)C)n1,inactive
11,COCC(C)O (stereo not given),inactive
12,O=C(O)c1cc(-c2ccccc2)nc2ccccc12,inactive
13,CCc1ccc(O)cc1,inactive
14,O=[N+]([O-])C(CO)(CO)CO,inactive
15,CC[Si](OC(C)=O)(OC(C)=O)OC(C)=O,inactive
16,OCCOCCOCCOCCO,inactive
17,CCCCC(CC)COC(C)=O (stereo not given),inactive
18,O=C1CCCCC1,inactive
19,O=C1O[C@H](CO)[C@@H](O)[C@H](O)[C@H]1O,inactive
20,CC1Cc2ccccc2N1NC(=O)c1ccc(Cl)c(S(N)(=O)=O)c1 (stereo not given),inactive
